# Compounds with a hit are over-represented: about 4.6% of the library has one in this group of screens.
# TRHR agonist: TRH receptor (human) agonism; activation, % at 2 µM; P34981; actives 0.18% (n = 360,000); TRHR cells, calcium flux fluo-8, FDSS agonist mode; AID 493084; note: 0% is about no effect
#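 Fluo-8-loaded TRHR cells; 10 s baseline, compound added, kinetic Ca2+ fluorescence read 1/s, agonist mode.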
# D1 ag: human D1 receptor agonism | actives 1% (n = 360,000) | P21728 | AID 504660 | HEK293 T-REx D1 cells, calcium flux, agonist mode | activation, % at 2 µM; note: 0% is about no effect
# Target sequence (P21728 whole entry, looked up): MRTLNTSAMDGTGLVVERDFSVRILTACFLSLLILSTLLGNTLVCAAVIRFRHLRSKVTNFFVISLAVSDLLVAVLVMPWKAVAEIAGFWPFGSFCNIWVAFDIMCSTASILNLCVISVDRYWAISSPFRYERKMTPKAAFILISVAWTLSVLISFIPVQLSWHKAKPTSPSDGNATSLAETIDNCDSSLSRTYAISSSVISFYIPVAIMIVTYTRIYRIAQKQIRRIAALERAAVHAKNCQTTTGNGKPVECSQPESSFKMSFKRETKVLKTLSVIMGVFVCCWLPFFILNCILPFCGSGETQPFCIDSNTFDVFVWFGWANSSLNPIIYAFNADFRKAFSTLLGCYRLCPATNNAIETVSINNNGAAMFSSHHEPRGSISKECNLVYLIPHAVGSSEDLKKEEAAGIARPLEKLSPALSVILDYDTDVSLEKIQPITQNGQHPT
#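 Inducible HEK293 T-REx D1 cells, force-coupled to calcium signalling, were plated at 4000 cells/well with tetracycline and held overnight at 30 C. After no-wash calcium dye loading, compound-evoked calcium rise over 180 s flagged agonists.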
# TRHR PAM: TRH receptor (human) allosteric enhancement | P34981 | TRHR cells, fluo-8 calcium fluorescence, EC20 TRH enhancement | enhancement, % at 2 µM | actives 0.66% (n = 360,000); in the data active = enhancement above about 30%; note: 0% is about no effect
#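 Enhancer read-out: after compound pinning and an initial kinetic agonist-mode read, an EC20 of TRH (10 nM final) was injected and fluo-8 calcium signal (Ex 480/Em 530) followed at 1 s/cycle for 100 cycles in TRHR-expressing cells.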
# D1 potentiator: potentiators of human D1 dopamine receptor. actives 0.036% (n = 360,000). potentiation, % at 10 µM. HEK293 TREx D1 cells, calcium flux, dopamine EC20 potentiation. P21728. AID 504651; in the data active = potentiation above about 30%; note: 0% is about no effect
# D1 antagonist: blocks dopamine activation of the human D1 receptor; activity change, negative = inhibition, % at 10 µM; HEK293 TREx D1 cells, calcium flux, dopamine EC80; hits give low values; actives 3.2% (n = 360,000); in the data active = activity change below about -30%; note: % is set by controls: 0 for no effect and ±100 for the full control effect
#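 Compound effects on dopamine-evoked calcium signalling were measured in tetracycline-induced HEK293 Trex D1 cells. Dopamine at EC80 followed a 180 s compound pre-read, and fluorescence was tracked kinetically for 180 s more.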
# An asterisk follows results filed as active. Cut-off read from the data, not from the text of the source, unless noted: active = activation above about 30%; inactive = the rest.
SMILES,TRHR agonist,D1 ag,TRHR PAM,D1 potentiator,D1 antagonist
CC(C)OC(=O)CSc1ncnc2c1cnn2Cc1ccccc1,-1,4,10,-9,-11
O=C(NCc1cccnc1)c1ccc(Cl)c(S(=O)(=O)N2CCOCC2)c1,1,6,4,-7,-7
CC(=O)N1CCOc2ccc(S(=O)(=O)NCc3ccccc3Cl)cc21,0,1,0,-4,-32*
O=C(CN(C(=O)CNS(=O)(=O)c1ccc(F)cc1)c1ccc(F)cc1)NCc1ccco1,0,25,9,-6,-32*
CC(=O)Nc1ccc(NC(=O)Cn2ccc([N+](=O)[O-])n2)cc1,0,2,-1,2,4
CCOC(=O)c1cc(-c2cccnc2)nn1-c1ccccc1C,0,0,1,-5,8
CCN(CC)CCCNC(=O)Cn1cc2c(n1)CCC(C)C2 (stereo unspecified),0,1,-1,-4,-41*
CCc1ccc(NCc2cc3cc4c(cc3n(CC(=O)Nc3ccc(F)cc3)c2=O)OCCO4)cc1,9,9,5,-2,-9
Cc1ccc(N2C(=O)c3ccc(C(=O)Nc4cccnc4)cc3C2=O)c(C)c1,0,0,9,-3,0
CC(=O)NC1(C(F)(F)F)NC(=O)N(C2CCCCC2)C1=O (stereo unspecified),1,3,2,-2,3
CC(NC(=O)CN1C(=O)NC(Cc2ccccc2)(Cc2ccccc2)C1=O)C12CC3CC(CC(C3)C1)C2 (stereo unspecified),1,17,-2,-1,12
COc1ccc(CCNC(=O)C(=O)NCC2OCCN2S(=O)(=O)c2ccc(OC)cc2)cc1 (stereo unspecified),-1,12,1,-7,-35*
Cc1nn(C)c(C(=O)NC(=S)Nc2ccccc2O)c1Cl,0,2,0,-8,-41*
OCCCCNCc1ccc(OCc2ccc(Cl)cc2Cl)cc1,3,61*,17,-9,-27
CC(C)(C)OC(=O)Cc1nnc(-c2nc3ccccc3[nH]2)o1,2,2,-1,4,-33*
O=C(Nc1ccc(Nc2ccccc2)cc1)N1CCOCC1,0,3,-1,-2,-20
COc1ccc(NC(=O)CSc2nnnn2-c2ccc(F)cc2)cc1,0,1,0,0,0
CCOC(=O)c1nn(-c2ccc(F)cc2)c(=O)c2c(N)scc12,0,59*,9,-4,-51*
CS(=O)(=O)c1ccc(Cl)c(NC(=O)COC(=O)C23CC4CC(CC(C4)C2)C3)c1,0,1,-2,0,4
C1CN=C(NC23CC4CC(CC(C4)C2)C3)C1,0,1,-1,-2,-4
Cc1cc2c(c(=O)n1Cc1ccc3c(c1)OCO3)C(c1cccnc1)C(C#N)=C(N)O2 (stereo unspecified),0,2,0,-6,-90*
Cc1oc2cc(O)ccc2c(=O)c1Oc1ccc(F)cc1,-1,2,6,-3,7
Cc1cc2c(c(=O)n1Cc1cccnc1)C(c1ccccc1)C(C#N)=C(N)O2 (stereo unspecified),1,1,2,-5,-14
C=CCNc1ncnc2c1cnn2-c1ccc(C)cc1C,-1,-1,11,4,17
Cc1nc(C)c(C(=O)NCc2ccc(Cl)cc2)o1,0,4,-2,-1,-61*
SMILES,TRHR agonist,D1 ag,TRHR PAM,D1 potentiator,D1 antagonist
COc1ccc(NS(=O)(=O)c2ccc(C(=O)N(C)Cc3cccs3)cc2)cc1,5,60*,5,2,-35*
Cc1ccccc1OCC(O)Cn1nnc2ccccc21 (stereo unspecified),-1,20,-3,-9,-55*
Cc1cccc(NC(=O)CSc2nc(-c3cccs3)nc3cc(=O)[nH]n23)c1,0,2,-4,2,-4
Cc1ccc(N2CCN(C(=S)Nc3ccc(Cl)cc3)CC2)cc1,1,4,10,-2,-4
COc1ccc(NC(=O)c2cc3c(s2)-c2c(C)cccc2OC3)cc1Cl,1,1,50*,-4,-11
COc1cc(C(=S)N2CCCCC2)ccc1OCC(=O)Nc1ccccc1Cl,0,2,5,0,4
O=C(CCn1c(=O)[nH]c2ccsc2c1=O)N1CCN(c2ccc([N+](=O)[O-])cc2)CC1,0,4,36*,5,-2
CC(=O)c1cn(CCOc2cc(C)ccc2C)c2ccccc12,0,12,-13,-10,-14
CCOCCCNC(=O)C1CCN(Cc2cccc(OCc3ccccc3)c2)CC1,0,-2,-7,-3,-31*
Cc1ccc(NC(=O)CN2C(=O)c3cccnc3Sc3ccccc32)cc1C,-1,-1,33*,-5,-10
CCN1CCN(CCNC(=O)c2ccc3nc(-c4cccc(C)c4)c(-c4cccc(C)c4)nc3c2)CC1,1,63*,1,-3,-6
COc1cccc(NS(=O)(=O)c2c(C(=O)N3CCCCCC3)c(C)n(C)c2C)c1,-1,2,33*,18,44
O=C(N/N=C/c1ccccn1)c1cccc(NC(=O)c2ccccc2Cl)c1,0,1,4,0,5
CCc1ccccc1NC(=O)Nc1cc(C(=O)NCc2ccc(OC)cc2)ccc1N1CCCC1,-1,3,3,0,-9
Cc1ccc(CNC(=O)C(NS(=O)(=O)c2ccc3nc(C)sc3c2)C(C)C)cc1 (stereo unspecified),0,3,4,-2,2
COC(=O)Nc1ccc(S(=O)(=O)Nc2cccc3ccccc23)cc1,0,13,-1,-6,-8
CC(CN(C)C)CN1c2ccccc2CCc2ccccc21 (stereo unspecified),3,12,-6,-12,-81*
COc1cc(CNn2cnnc2)ccc1OCC(=O)NC1CCCCC1,0,1,-7,-2,-1
CCc1ccc(NCc2cc3cc4c(cc3n(CC(=O)Nc3ccccc3Cl)c2=O)OCO4)cc1,29,66*,-7,-2,-18
C=CCSC1=N/C(=C\c2ccsc2)C(=O)S1,0,3,1,-2,-4
O=C(NCCCN1CCN(c2ccccc2F)CC1)Nc1ccccc1[N+](=O)[O-],0,8,2,-14,-54*
O=S(=O)(NCc1ccc(F)cc1)c1ccc(Br)cc1Br,0,-1,-9,3,-32*
CCc1ccc(NC(=O)CCc2ccc(C)o2)cc1,-4,2,3,7,-9
CC(C)(C)c1ccc(/C=C/C(=O)Nc2ccc(S(N)(=O)=O)cc2)cc1,-1,33*,8,-2,-14
Cc1ccc(C)c(Cn2nnc(C(=O)NCc3ccccc3)c2N)c1,0,41*,21,-1,-6
CN1CCN(CCCN2c3ccccc3Sc3ccc(S(=O)(=O)N(C)C)cc32)CC1,5,52*,-1,-1,-94*

# Screening results deposited in PubChem by National Center for Advancing Translational Sciences (NCATS).
